Screens deposited in PubChem by Broad Institute.
SIRT5 inh: inhibitors of human sirtuin-5 desuccinylase. Purified SirT5, succinyl-peptide AMC, trypsin-coupled fluorescence. inhibition, % at 15 µM. 1.1% of 330,000 active. AID 652115; in the data active = inhibition above about 15%
Target sequence (Q9NXA8 whole entry, looked up): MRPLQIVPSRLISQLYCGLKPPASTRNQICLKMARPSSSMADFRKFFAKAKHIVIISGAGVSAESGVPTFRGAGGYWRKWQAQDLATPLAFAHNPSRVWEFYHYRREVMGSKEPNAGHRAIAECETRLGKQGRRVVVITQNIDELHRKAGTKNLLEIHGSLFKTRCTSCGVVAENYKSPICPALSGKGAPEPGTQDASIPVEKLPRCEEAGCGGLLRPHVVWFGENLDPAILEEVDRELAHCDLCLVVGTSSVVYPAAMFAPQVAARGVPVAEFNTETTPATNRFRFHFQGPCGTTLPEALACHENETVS
Casp6 inh: blocks human caspase-6 cleavage activity; P55212; purified caspase-6, Z-VEID-R110 cleavage fluorescence; inhibition, % at 12.5 µM; 0.53% of 350,000 active; AID 686996;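 active = mean inhibition across replicates at least about 35%, with every replicate also reaching that limit, limit read from the data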;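 also: 0% = median of neutral control wells and 100% = no fluorescence left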
Target sequence (P55212 24-179 limits assumed): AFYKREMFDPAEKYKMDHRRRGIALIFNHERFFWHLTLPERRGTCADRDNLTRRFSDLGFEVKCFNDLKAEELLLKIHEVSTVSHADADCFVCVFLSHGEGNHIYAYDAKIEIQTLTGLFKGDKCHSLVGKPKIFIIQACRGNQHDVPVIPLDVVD
Target sequence (P55212 194-293 limits assumed): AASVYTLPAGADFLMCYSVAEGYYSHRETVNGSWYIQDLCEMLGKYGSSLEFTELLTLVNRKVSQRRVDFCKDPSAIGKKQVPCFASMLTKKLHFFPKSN
ERAP1 inh: ERAP1 (human) enzyme inhibition; AID 652197; Q9NZ08; recombinant ERAP1, Leu-AMC fluorescence, 60 min; inhibition, % at 10.7 µM; 0.15% of 340,000 active;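 active = mean replicate inhibition of at least 30%, or all replicates individually reaching that 30% level; inactive = mean below 30% and not every replicate reaching it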;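 also: 0% = neutral control wells and 100% = L-leucinethiol positive control wells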
INS-1E GSIS act: GLuc luminescence reporter in INS-1E cells, primary screen for activators of glucose-dependent secretion of insulin; INS-1E GLuc reporter insulin secretion, 2-3 h; activation, % at 16.6 µM; 0.61% of 370,000 active;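 active = lowest replicate activation of at least 40%, so every replicate reaches that level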;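 also: 0% = median of neutral control wells and 100% = median of IBMX positive control wells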
FGF22 binding: FGF22 (human) thermal shift binding. Q9HCT0. recombinant FGF22 thermal shift, SYPRO orange fluorescence; percent of sucrose octasulfate shift, DMSO zero. activity (Tm shift, normalised), % at 9.99 µM. 1.5% of 340,000 active;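 active = mean Tm shift, scaled 0 neutral to 100 positive control, at about 1.3% or above, every replicate too, limit read from the data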
The depositor's hits bear a star; / = not tested or not shown; ! = a repeat was not active. Sampled rows, rich in hits. Any-hit rate of the full collection: about 3.3%.

SMILES	SIRT5 inh	Casp6 inh	ERAP1 inh	INS-1E GSIS act	FGF22 binding
CCS(=O)(=O)Nc1ccc2c(c1)C(=O)N(C)[C@@H]1CC[C@@H](CC(=O)NC3CCCCC3)O[C@@H]1CO2	6.0	2.3	-3.3	-1.5	-0.1
COc1ccc2c3c(n(C)c2c1)[C@@H](CO)N(Cc1cccnc1)CC31CN(C(=O)c2cccnc2)C1	-2.2	-1.7	-2.4	8.2	/
C[C@H](CO)N1C[C@H](C)[C@H](CN(C)S(=O)(=O)c2cccs2)Oc2ccc(NC(=O)Cc3ccccc3)cc2C1=O	2.1	2.8	5.6	-14.2	-0.5
O=C(Cn1c(=O)oc2ccccc21)Nc1cccc(Cl)c1	28.1*	1.8	-5.5	8.6	-0.1
CCCCCCC12Cc3cc(OC)c(OC)cc3C(O1)C1=C(O2)C(C)(C)CCC1=O (stereo unspecified)	/	-4.0	-0.4	-20.6	42.9*
CCCn1c2ccccc2c2cn[nH]c(=O)c21	-2.5	-1.5	-6.4	47.2*	-0.3
C/C=C/c1cnc2c(c1)C(=O)N([C@@H](C)CO)C[C@H](C)[C@@H](CN(C)C(=O)NCCC)O2	-1.8	2.2	1.9	5.7	-0.1
COc1ccc(/C=N/NC(=O)c2cc(O)c(O)c(O)c2)cc1Cn1cc([N+](=O)[O-])cn1	3.0	62.0*	3.4	15.9	-0.6
COc1ccc(CN(C)C[C@H]2Oc3ccc(NC(=O)CCCCCC(=O)Nc4ccccc4N)cc3CC(=O)N([C@H](C)CO)C[C@H]2C)cc1	/	-1.2	0.4	3.8	0.1
Cc1nnc(SCC2=C(C(=O)O)N3C(=O)C(NC(=O)Cn4nc(C(F)F)c(Cl)c4C)C3SC2)s1 (stereo unspecified)	-4.5	31.5	1.6	-0.4	43.0*
CC(C)NC(=O)N(C)C[C@@H]1Oc2c(NC(=O)c3ccc(-c4nccs4)cc3)cccc2C(=O)N([C@@H](C)CO)C[C@@H]1C	3.4	0.1	-1.9	20.5	0.1
C[C@H](CO)N1C[C@H](C)[C@H](CN(C)S(=O)(=O)c2cccc(F)c2)Oc2ncc(-c3cccc(F)c3)cc2C1=O	0.4	0.5	-2.3	11.8	0.1
COc1ccc(-c2nnc(SCC(=O)NCC3CCCO3)n2C)cc1 (stereo unspecified)	-3.8	7.1	-1.9	-11.1	/
Cc1ccc(CN(C(=O)c2cc(=O)c3cc(C)cc(C)c3o2)C2CCS(=O)(=O)C2)cc1 (stereo unspecified)	1.8	3.7	/	28.8	0.0
O=C1NC(=S)S/C1=C1\Sc2ccccc2N1CCCS(=O)(=O)O	/	/	/	9.5	/
C[C@@H]1CCCCO[C@H](CN(C)C(=O)CCC(F)(F)F)[C@@H](C)CN([C@@H](C)CO)C(=O)c2cc(NC(=O)Cc3ccccc3)ccc2O1	3.1	3.1	-3.0	-13.6	0.2
CCOC(=O)c1cnc(SCC(=O)OCC(=O)NC2CCS(=O)(=O)C2)nc1N (stereo unspecified)	-2.7	1.5	0.1	42.5*	0.4
NNC(=S)Nc1cccc(-c2n[nH]c(=S)o2)c1	18.3*	1.4	-8.4	-12.6	0.1
O=S(=O)(c1ccc(Cl)cc1)N1CCN(Cc2cccc(OCCO)c2)CC1	/	2.1	1.1	/	0.0
Cc1noc(C)c1NC(=O)N(C)C[C@H]1Oc2ccc(NS(=O)(=O)c3ccccc3)cc2CC(=O)N([C@@H](C)CO)C[C@H]1C	-3.3	2.1	-2.8	26.3	0.2
C#Cc1ccc([C@H]2C=C(C(=O)NCc3ccccc3)O[C@@H](OCC)[C@@H]2CCCO)cc1	20.7*!	-2.7	0.1	-39.1	-0.3
O=C1ON=C(c2ccccc2[N+](=O)[O-])/C1=C/c1cccc([N+](=O)[O-])c1O	2.9	1.3	64.6*	10.0	0.4
O=C(C[C@@H]1CC[C@H]2NC[C@H](O)COC[C@@H]2O1)NCCN1CCCC1	0.4	-165.1	-1.0	16.6	/
CCCCCCCCN1C(=O)[C@H](CC(=O)N2CCOCC2)C[C@@]2(C(=O)OC)CC(C)(C)CC=C12	/	1.5	3.5	-20.1	0.1
Cc1ccc(S(=O)(=O)Nc2cccc3c2O[C@@H](CN(C)S(=O)(=O)c2ccccc2)[C@H](C)CN([C@H](C)CO)C3=O)cc1	-6.7	3.2	0.2	5.1	0.0
SMILES	SIRT5 inh	Casp6 inh	ERAP1 inh	INS-1E GSIS act	FGF22 binding
CCOCCCNC(=O)c1ccc2c(c1)N=C(CC)c1cc(Br)ccc1S2	16.9*	-0.8	-6.0	-11.6	/
C[C@H]1CN([C@@H](C)CO)C(=O)c2cc(NS(=O)(=O)c3cccs3)ccc2O[C@@H]1CN(C)Cc1ccc(C(F)(F)F)cc1	7.7	-1.4	-0.6	-2.5	0.0
COc1ccccc1C#Cc1ccc2c(c1)[C@H]1[C@H](CCN1C(=O)c1cccc(F)c1)[C@H](CO)N2	-29.4	2.2	-1.2	2.7	-0.3
Cc1ccc(-c2nc3c(=O)n(C)c4ccccc4c3o2)cc1	/	/	/	79.2*	/
CCC(=O)N[C@@H]1C=C[C@H](CC(=O)NCC2CCCCC2)O[C@H]1CO	-4.2	4.1	1.8	9.5	-0.3
OC(COc1ccc(Br)cc1)CN1CCC(Cc2ccccc2)CC1 (stereo unspecified)	29.6*	-0.6	-9.0	-28.5	-0.3
Cc1ccc(C(=O)Nc2c(C)cc(-c3ccccc3)oc2=O)cc1	-6.3	-1.6	1.1	9.6	43.1*
CC(C)NC(=O)Nc1ccc2c(c1)C(=O)N([C@@H](C)CO)C[C@H](C)[C@H](CN(C)C)OCCCC[C@H](C)O2	2.6	-6.6	3.0	17.4	0.0
CO[C@@H](CN(C)C(=O)c1ccccc1F)[C@H](C)CN([C@H](C)CO)S(=O)(=O)c1ccccc1	2.5	2.2	1.5	14.8	0.2
CCOC(=O)c1ccc(Nc2ncnc3ccc(C)cc23)cc1	/	/	/	85.2*	/
Cc1ccc(C(C)(C)C)cc1S(=O)(=O)N1CC(=O)Nc2ccccc21	-2.6	4.6	2.4	-12.6	-0.2
Cc1nn(CC(=O)c2cccc(Cl)c2)c(C)c1[N+](=O)[O-]	-0.8	-1.1	3.5	14.8	43.2*
CCN(C(=O)C(C)N1C(=O)/C(=C/c2ccco2)SC1=S)C1CCS(=O)(=O)C1 (stereo unspecified)	5.4	50.2*	6.6	-10.2	0.3
COc1ccc(S(=O)(=O)Nc2ccc3c(c2)C(=O)N([C@@H](C)CO)C[C@@H](C)[C@H](CN(C)S(=O)(=O)c2ccc(OC)cc2)OCCCC[C@@H](C)O3)cc1	/	/	/	-47.0	-0.4
C[C@H](CO)N1C[C@H](C)[C@H](CN(C)Cc2ccncc2)Oc2c(NC(=O)Nc3ccc(C(F)(F)F)cc3)cccc2C1=O	-1.2	0.5	-25.5	-30.1	-0.5
CCc1ccc(NC(=O)CSc2nc3[nH]ncc3c(=O)[nH]2)cc1	0.2	-1.5	6.7	-25.1	43.2*
